PAX8 reporter: inhibitors of PAX8-driven TPO luciferase reporter, primary screen, RMG-I cells, single concentration; SteadyGlo, 24 h; inhibition, % at 12.6 µM; 1.2% of 360,000 active; AID 652154, 2013;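 active = mean replicate inhibition at least 60% with every replicate also reaching 60%; inconclusive = only one of the two criteria is met; inactive = mean below 60% and not all replicates reaching 60%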;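 also: luciferase light reporting Pax8 driven TPO promoter activity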
EWS-Fli block: EWS/Fli-driven NR0B1 reporter inhibitors, primary screen, A673 cells, NR0B1 luciferase, luminescence, MLPCN library; viability-normalised; inhibition, % at 12.6 µM; 0.67% of 350,000 active;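 active = mean inhibition of at least 50% after viability correction, with every replicate also passing that limit; inconclusive = mean reaches 50% but only one of two replicates passes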;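 also: firefly luciferase signal divided by Alamar Blue viability fluorescence both relative to DMSO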
MITF TRPM1 inh: inhibitors of MITF-dependent TRPM1 promoter reporter, primary screen, cell-based, SK-MEL-5, single point, luciferase. SK-MEL-5 TRPM1 promoter luciferase, 24 h. inhibition, % at 12.5 µM. 0.83% of 330,000 active;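 active = mean inhibition across replicates of 60% or more, whatever share of single replicates reaches that level; inconclusive = some that reach 60%, reason not given; inactive = mean inhibition across replicates below 60%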
EBV LMP1 NFkB: EBV LMP1-driven NF-kappaB luciferase reporter inhibitors, primary screen, cell-based, luminescence, single point; LMP1-induced NF-kappaB luciferase reporter cells; inhibition, % at 12.5 µM; 0.69% of 350,000 active; in the data active = inhibition above about 41%; inconclusive = no clear call, values can overlap the other calls
LGR2 antag: inhibitors of bursicon-induced LGR2 CRE-luciferase signal, primary screen, cell-based, HEK293, CRE-luciferase reporter, bursicon stimulation. AID 720647, 2013. Drosophila bursicon receptor LGR2 (rickets). 0.35% of 380,000 active. bursicon-stimulated, 4 h. inhibition, % at 9.99 µM;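 active = drop in luminescence signal, shown as inhibition above about 50% in the replicate tests, limit read from the data, passing the limit was not always enough; inconclusive = probably only some replicates passing the limit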;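 also: agonist challenge used bursicon conditioned medium at about half maximal strength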
Shn3 inh set2: reduction of Shn3 3'UTR firefly luciferase signal, primary screen, Schnurri-3 inhibitor project, cell-based, Clone20 osteoblasts, set 2 | Clone20 osteoblast Shn3 3'UTR firefly luciferase, 24 h | inhibition, % at 12.5 µM | 0.52% of 360,000 active | AID 588674, 2011;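 active = mean inhibition of at least 75% with every replicate also reaching 75%; inconclusive = mean inhibition at least 75% but some replicate below; inactive = mean inhibition below 75%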
Numbers stand for hits. Most compounds without a hit are left out; they make up all but 2.2% or so of the library.

How did C[C@@H]1CN([C@@H](C)CO)S(=O)(=O)c2ccc(C3=CCCCC3)cc2O[C@@H]1CN(C)Cc1ccccn1 do in these assays?
PAX8 reporter: inactive; EWS-Fli block: inactive; LGR2 antag: inactive

How did CC(C)[C@H](CO)Nc1nc(NCc2ccc(S(N)(=O)=O)cc2)c2ncn(C(C)C)c2n1 do in these assays?
PAX8 reporter: 69; EWS-Fli block: inactive; MITF TRPM1 inh: inactive; EBV LMP1 NFkB: inactive; LGR2 antag: 53; Shn3 inh set2: inactive

Results for Cc1cc(C(=O)Nc2ccc(S(=O)(=O)Nc3onc(C)c3C)cc2)c(C)o1 ?
MITF TRPM1 inh: inactive; EBV LMP1 NFkB: inactive; Shn3 inh set2: inactive

Results for COc1ccc(N(C(=O)CCl)C(C(=O)NCCc2ccccc2)c2cccs2)cc1Cl (stereo unspecified) ?
PAX8 reporter: 104; EWS-Fli block: 68; MITF TRPM1 inh: 86; EBV LMP1 NFkB: inactive; LGR2 antag: inactive; Shn3 inh set2: inconclusive

How did COc1ccccc1-c1cc(C(F)(F)F)nc(S(=O)(=O)CCCC(=O)NC(C)C)n1 do in these assays?
MITF TRPM1 inh: 86; EBV LMP1 NFkB: inactive; Shn3 inh set2: inactive

Results for CCC(=O)OCCNc1cc(Sc2nc3ccccc3s2)c2nonc2c1[N+](=O)[O-] ?
MITF TRPM1 inh: inactive; EBV LMP1 NFkB: inactive; LGR2 antag: inactive; Shn3 inh set2: inactive

How did O=C(NCCc1c[nH]c2ccccc12)c1cccnc1 do in these assays?
PAX8 reporter: 71; EWS-Fli block: inactive; MITF TRPM1 inh: inactive; EBV LMP1 NFkB: inactive; Shn3 inh set2: inactive

What do the screens show for `Cc1cccc(N=CC=C2OC(C)(C)C(C)(C)O2)c1`?
PAX8 reporter: inactive; EWS-Fli block: inactive; MITF TRPM1 inh: inactive; EBV LMP1 NFkB: inactive; LGR2 antag: inactive; Shn3 inh set2: inactive

What do the screens show for `COC(=O)c1c(NC(=O)c2ccc(C(=O)c3ccccc3)cc2)sc2c1CC(C)(C)NC2(C)C`?
PAX8 reporter: inactive; EWS-Fli block: inactive; EBV LMP1 NFkB: inactive; LGR2 antag: inactive; Shn3 inh set2: inactive

What do the screens show for `Cn1nnnc1Sc1ncnc2scc(-c3ccccc3Cl)c12`?
PAX8 reporter: 91; EWS-Fli block: inactive; MITF TRPM1 inh: inactive; EBV LMP1 NFkB: inactive; LGR2 antag: inactive; Shn3 inh set2: inactive

Results for CNC(=O)C[C@H]1CC[C@H]2[C@H](COc3ccc(NC(=O)Nc4ccc(Cl)cc4)cc3C(=O)N2C)O1 ?
PAX8 reporter: inactive; EWS-Fli block: inactive; LGR2 antag: inactive

How did COc1ccc(NC(=O)Nc2cccc3c2O[C@@H](CN(C)Cc2ccccc2)[C@H](C)CN([C@H](C)CO)C3=O)cc1 do in these assays?
EWS-Fli block: inactive; LGR2 antag: inactive

What do the screens show for `Cn1nc2c3cc(F)ccc3n(Cc3ccc(F)cc3)cc-2c1=O`?
PAX8 reporter: inactive; EWS-Fli block: inactive; MITF TRPM1 inh: inactive; EBV LMP1 NFkB: inactive; LGR2 antag: inactive; Shn3 inh set2: inactive

How did CCOc1cccc(C(=O)Nc2cccc(C(C)=O)c2)c1 do in these assays?
PAX8 reporter: inactive; MITF TRPM1 inh: inactive; EBV LMP1 NFkB: inactive; LGR2 antag: inactive; Shn3 inh set2: inactive

Results for COc1ccccc1/C=C/C(C)=O ?
PAX8 reporter: inactive; MITF TRPM1 inh: inactive; EBV LMP1 NFkB: inactive; LGR2 antag: inactive; Shn3 inh set2: inactive

How did Cc1ccc(-n2nc3c([n+]2[O-])CCc2c-3no[n+]2[O-])cc1 do in these assays?
PAX8 reporter: inactive; MITF TRPM1 inh: inactive; EBV LMP1 NFkB: inactive; Shn3 inh set2: 90

How did COc1ccccc1/C=C/C(=O)Nc1cccnc1Cl do in these assays?
PAX8 reporter: inactive; EWS-Fli block: inactive; MITF TRPM1 inh: inactive; EBV LMP1 NFkB: inactive; LGR2 antag: inactive; Shn3 inh set2: inactive

How did COc1ccc(C2/C=C\CN(C(=O)c3ccc(C)cc3)[C@H](Cc3ccccc3)C(=O)N2Cc2ccc(F)cc2)cc1 (stereo partly specified) do in these assays?
MITF TRPM1 inh: inactive; EBV LMP1 NFkB: inactive; Shn3 inh set2: 87

How did C[C@H](CO)N1C[C@H](C)[C@H](CN(C)S(=O)(=O)c2ccc(Cl)cc2)OCCCC[C@H](C)Oc2ccc(NC(=O)CCC(F)(F)F)cc2C1=O do in these assays?
PAX8 reporter: inactive; EWS-Fli block: inactive; LGR2 antag: inactive

How did C[C@@H]1CN([C@@H](C)CO)C(=O)c2cccc(NC(=O)C3CCCCC3)c2O[C@H]1CN(C)Cc1ccncc1 do in these assays?
PAX8 reporter: inactive; EWS-Fli block: inactive; LGR2 antag: inactive

Results for CC(=O)Nc1ccc2c(c1)C(=O)N(C)[C@H]1CC[C@H](CC(=O)Nc3cccc(F)c3)O[C@@H]1CO2 ?
LGR2 antag: inactive

How did COc1cc([N+](=O)[O-])cc(/C=N/NC(=O)c2ccc(NC(=O)c3ccc(C)cc3)cc2)c1O do in these assays?
PAX8 reporter: inactive; EWS-Fli block: inactive; MITF TRPM1 inh: 72; EBV LMP1 NFkB: inactive; LGR2 antag: inactive; Shn3 inh set2: inactive

Results for C[C@@H]1CCCCO[C@@H](CN(C)S(=O)(=O)c2ccccc2)[C@H](C)CN([C@@H](C)CO)C(=O)c2cc(NC(=O)c3ccncc3)ccc2O1 ?
PAX8 reporter: inactive; EWS-Fli block: inactive; LGR2 antag: inactive

Results for CC[n+]1ccccc1/C=C1\Sc2ccc(C)cc2N1C ?
PAX8 reporter: inactive; EWS-Fli block: 55; MITF TRPM1 inh: inactive; EBV LMP1 NFkB: inactive; LGR2 antag: inactive; Shn3 inh set2: inactive

How did Brc1ccc(-n2cc(-c3ccccc3)c3c(NN4CCOCC4)ncnc32)cc1 do in these assays?
PAX8 reporter: 95; EWS-Fli block: inactive; MITF TRPM1 inh: inactive; EBV LMP1 NFkB: inactive; LGR2 antag: inactive; Shn3 inh set2: inactive

Results for COc1ccc(NC(=O)/C(Cl)=C(/Cl)S(=O)(=O)Cc2ccc(C)cc2)cn1 ?
MITF TRPM1 inh: 94; EBV LMP1 NFkB: 87; Shn3 inh set2: inconclusive

What do the screens show for `CNc1nc(-c2ccc3c(c2)CCN3C(=O)CC(C)(C)C)c(C)s1`?
PAX8 reporter: inactive; EWS-Fli block: inactive; EBV LMP1 NFkB: inactive; LGR2 antag: inactive; Shn3 inh set2: inactive

What do the screens show for `COc1ccc(NC(=O)N(C)C[C@H]2OCCCC[C@@H](C)Oc3ccc(NC(=O)Cc4ccccc4)cc3C(=O)N([C@H](C)CO)C[C@@H]2C)cc1`?
EWS-Fli block: inactive; LGR2 antag: inactive

What do the screens show for `CCC(=O)OCCNc1cc(Sc2nc3ccccc3[nH]2)c2nonc2c1[N+](=O)[O-]`?
PAX8 reporter: inactive; MITF TRPM1 inh: 72; EBV LMP1 NFkB: inactive; LGR2 antag: inactive; Shn3 inh set2: 96

Results for OCc1cc(C(O)CNCCCCCCOCCCCc2ccccc2)ccc1O (stereo unspecified) ?
PAX8 reporter: inactive; EWS-Fli block: inactive; MITF TRPM1 inh: inactive; EBV LMP1 NFkB: 55; LGR2 antag: inactive; Shn3 inh set2: inactive

Screening results as filed in PubChem BioAssay.
